For assay [1], the system named is Human papillomavirus type 1a protein E7 (residues 44-93). The experiment in a line: HPV1a E7 fragment binders on microarrays, primary screen, biochemical, small-molecule microarray, residues 44-93, 635 nm fluorescence (AID 1108).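 Note: E7 fragment applied at 1 µg/mL in TBST for 1 h at 4 C; score combines spot fluorescence with its signal to noise ratio.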 The following applies: small-molecule microarray binding, fluorescence 635 nm; higher = more signal.
The nature of assay [2]: modulators of HCV replicon luciferase signal, primary screen, HCV replication inhibitor project, Huh7 cells, luciferase reporter (AID 1109).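 Note: huh7 hepatoma cells harbouring a luciferase neomycin HCV replicon reporter; luciferase luminescence as measure of HCV replicon replication; test concentration not given here.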 Conditions: 48 h, higher = more signal.
The target in assay [3] is Left-right determination factor 2 (Homo sapiens) (UniProt O00292). In words: LEFTY2 binders on small-molecule microarrays, primary screen, biochemical, small-molecule microarray, 635 nm fluorescence scan (AID 1110). The following applies: LEFTY2 binding, higher = more signal.
Sequence of Left-right determination factor 2 (Homo sapiens) (O00292 whole entry, looked up): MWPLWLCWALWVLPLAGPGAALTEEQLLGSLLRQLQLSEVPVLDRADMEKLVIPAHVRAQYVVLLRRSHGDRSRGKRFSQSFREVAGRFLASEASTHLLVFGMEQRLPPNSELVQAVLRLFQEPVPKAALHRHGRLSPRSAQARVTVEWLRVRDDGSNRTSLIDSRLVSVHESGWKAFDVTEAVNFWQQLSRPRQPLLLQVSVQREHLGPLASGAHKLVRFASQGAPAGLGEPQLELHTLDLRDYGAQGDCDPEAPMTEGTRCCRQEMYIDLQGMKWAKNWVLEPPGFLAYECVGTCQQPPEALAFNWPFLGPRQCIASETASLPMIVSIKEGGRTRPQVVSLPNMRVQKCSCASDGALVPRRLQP
Assay [4] deals with Calmodulin-1 (Homo sapiens) (UniProt P0DP23). The experiment in a line: CALM1 binders on microarrays, EGTA buffer, profiling panel, biochemical, small-molecule microarray, Cy5-labelled CALM1 (AID 1111).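 Note: labelled calmodulin applied in Tris saline Tween buffer holding calcium plus EGTA and DTT.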 Conditions: Cy5-CALM1 binding fluorescence, higher = more signal.
Assay [5] has the same target. In words: calcium-bound CALM1 binders on microarrays, profiling panel, artefact control for SMM control-protein annotation, biochemical, small-molecule microarray, Cy5-labelled CALM1, plus calcium (AID 1112).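 Note: score merges spot fluorescence with signal to noise from triplicate slides.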 Conditions: Cy5-CALM1 binding fluorescence, higher = more signal.
Assay [6] can be described thus: small-molecule microarray binders of probe aWnt5a, primary screen, biochemical, biotinylated probe, 635/667 nm fluorescence (AID 1113).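 Note: score merges 667 nm fluorescence intensity with signal-to-noise per printed feature.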 The following applies: higher = more signal.
The nature of assay [7]: small-molecule microarray binders of probe aShh, primary screen, biochemical, biotinylated probe, 635/667 nm fluorescence (AID 1114).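 Note: probe is biotin-labelled aShh protein from a stem cell growth factor screen; measures binding of labelled protein to compounds printed on the slide; score merges feature fluorescence at 667 nm with signal-to-noise.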 Conditions: higher = more signal.
Assay [8] is described as follows: small-molecule microarray binders of probe aNog, primary screen, biochemical, biotinylated probe, 635/667 nm fluorescence (AID 1115).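 Note: probe is biotinylated aNog protein used at 0.15 µg/mL for 1 h at 4 C; z-score combines 667 nm fluorescence of each spot with its signal to noise.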 Conditions: higher = more signal.
Assay [9] addresses Torsin-1A-interacting protein 1 (Homo sapiens) (UniProt Q5JTV8). The experiment in a line: LAP1 binders from COS7 cell lysate, primary screen, small-molecule microarray, 635/667 nm fluorescence (AID 1116). Conditions: COS7-hLAP1 lysate binding, 635 nm fluorescence, higher = more signal.
The target of assay [10] is Alpha-bungarotoxin (Bungarus multicinctus) (UniProt P60615). The experiment in a line: alpha-bungarotoxin binders on microarray, profiling panel, artefact control for SMM control protein annotation, biochemical, small-molecule microarray, Alexa647 label, 635/667 nm fluorescence (AID 1117). Conditions: alpha-BTX-A647 binding fluorescence, higher = more signal.
Sequence of Alpha-bungarotoxin (Bungarus multicinctus) (P60615 whole entry, looked up): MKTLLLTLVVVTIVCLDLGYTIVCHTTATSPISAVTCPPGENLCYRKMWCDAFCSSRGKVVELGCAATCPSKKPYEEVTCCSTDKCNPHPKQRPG

Sequence of Torsin-1A-interacting protein 1 (Homo sapiens) (Q5JTV8 whole entry, looked up): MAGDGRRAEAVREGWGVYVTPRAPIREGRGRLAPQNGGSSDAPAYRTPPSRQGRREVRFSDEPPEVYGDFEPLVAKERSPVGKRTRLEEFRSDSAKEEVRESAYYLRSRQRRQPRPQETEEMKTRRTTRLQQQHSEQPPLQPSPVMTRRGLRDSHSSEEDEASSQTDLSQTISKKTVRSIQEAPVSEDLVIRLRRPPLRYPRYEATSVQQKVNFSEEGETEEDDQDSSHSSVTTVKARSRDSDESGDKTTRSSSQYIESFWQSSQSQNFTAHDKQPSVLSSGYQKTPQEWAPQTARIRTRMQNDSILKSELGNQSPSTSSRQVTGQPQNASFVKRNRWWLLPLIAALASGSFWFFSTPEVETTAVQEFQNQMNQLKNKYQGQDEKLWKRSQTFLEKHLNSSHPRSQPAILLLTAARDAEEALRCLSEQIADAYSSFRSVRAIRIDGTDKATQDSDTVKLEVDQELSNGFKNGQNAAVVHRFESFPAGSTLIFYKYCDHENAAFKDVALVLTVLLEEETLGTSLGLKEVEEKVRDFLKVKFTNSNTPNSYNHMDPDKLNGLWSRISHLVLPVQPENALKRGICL

For `Cc1cc2c(nc1C)CCCCN2CC(C)ON=C[C@@H](C)[C@H](OCc1ccccc1)C(C)C` (stereo not given in full), the composite z-score in assay [1] is -0.683; in assay [3], -0.684; in assay [4], -1.4; in [5], -0.987; in [6], -0.224; in assay [7] it was -0.214. Also, the composite z-score in [8] was -0.415; in assay [9] it was -1.16; in assay [10], -0.916. The compound further showed a z-score in assay [2] of -3.07.
In the case of `CON=Cc1ccc(C(=O)N2[C@H](c3ccc(C)cc3)[C@@H](C)CC[C@H]2C(=O)OC)cc1`, the composite z-score in [1] is 1.25; in assay [3], -0.203; in assay [4], -0.129; in [5], -0.121; in assay [6], -0.0044; in assay [7] it was 0.0684. Further, the composite z-score in assay [8] is -0.0503; in assay [9], -0.0018; in [10], 0.449. The same compound returned a z-score in [2] of -1.33.
For the compound `Cc1ccc(S(=O)(=O)N[C@@H]2COC(=O)[C@@H](C)COC(=O)CC=C[C@H]2C)cc1`, the composite z-score in [1] is -0.534; in assay [3], 0.449; in [4], -0.0682; in assay [5], -0.523; in assay [6], -0.0222; in assay [7] it was -0.157. In addition, the composite z-score in assay [8] is -0.0489; in assay [9], 0.216; in assay [10], 0.293. The z-score in [2] turned out to be 0.264.
Turning to `COC(=O)[C@@H]1CC[C@@H](C)[C@H](c2ccc(Br)cc2)N1`, the composite z-score was -1.2 in [1]; 0.445 in [3]; -0.227 in assay [4]; -0.0163 in assay [5]; -0.136 in assay [6]; -0.226 in assay [7]. Also, the composite z-score in [8] is -0.247; in [9], -0.0359; in assay [10] it was -0.309. Also, the z-score in assay [2] is -0.198.
As to `CCOC(=O)C1=NO[C@]2(C=C(Br)C3(OCCCO3)[C@H]3O[C@H]32)C1`, the composite z-score in assay [1] was -1.53; in assay [3], 0.306; in assay [4] it was -1.04; in [5] it was -0.175; in assay [6], -0.161; in assay [7] it was -0.0879. Further, the composite z-score in assay [8] came out at 0.341; in assay [9] it was 0.194; in [10] it was 0.477. The compound also came in with a z-score in [2] of 0.426.
As for `COc1ccc(C#C[C@@H]2C=C[C@H](OC(C)=O)[C@@H](COC(C)=O)O2)cc1`, the composite z-score was 0.318 in assay [1]; 0.591 in assay [3]; -0.268 in [4]; -0.534 in assay [5]; -0.2 in [6]; -0.0471 in assay [7]. Further, the composite z-score is -0.208 in assay [8], 0.257 in assay [9] and 0.193 in assay [10]. This compound also yielded a z-score in [2] of -2.21.
Take `CO[C@H]1COC(=O)[C@H](C)NC(=O)[C@@H](C)COC(=O)[C@H]2CCCN2C(=O)CC=C[C@H]1C`: the composite z-score was 0.13 in assay [1]; 0.663 in assay [3]; -0.538 in assay [4]; -1.38 in assay [5]; -0.144 in [6]; -0.24 in assay [7]. The composite z-score in assay [8] is -0.28; in assay [9], 0.109; in [10], -0.0339. The same compound had a z-score in assay [2] of -0.328.
As for `COc1cccc([C@@H]2Oc3ccc(OC)cc3C(=O)[C@H]2O)c1`, the composite z-score was 0.0299 in [1]; 0.386 in assay [3]; 0.111 in assay [4]; -0.397 in [5]; -0.157 in assay [6]; -0.0211 in [7]. In addition, the composite z-score in assay [8] is -0.519; in assay [9] it was -0.0655; in [10], 1.11. This compound displayed a z-score in assay [2] of 2.25.
For the compound `CCOC(=O)[C@H](CC(C)C)NC(=O)CCC1CC(OC(=O)NCc2cccc3ccccc23)CC2(CCCC(COC(=O)NCCOc3ccccc3)O2)O1` (stereo not given in full), the composite z-score is 1.32 in assay [1]; 0.518 in assay [3]; 0.721 in [4]; -0.143 in [5]; 0.0162 in assay [6]; -0.253 in assay [7]. In addition, the composite z-score in assay [8] was -0.311; in assay [9], 0.556; in assay [10], 0.266. In [2], this compound displayed a z-score of -0.687.
As to `CC(C)CON=C1C[C@@H](O)[C@@H](O)[C@@H]2[C@@H]3C(=O)N(Cc4ccc5c(c4)OCO5)C(=O)[C@@H]3CC[C@H]12`, the composite z-score in [1] was 1.33; in assay [3] it was 0.375; in [4], -0.382; in [5], -0.576; in [6], 0.0044; in assay [7], -0.291. Further, the composite z-score in [8] was -0.467; in assay [9] it was 0.54; in assay [10] it was 0.411. This compound also displayed a z-score in [2] of -1.24.
Turning to `O=C1CCCC=C1C(O)CCCCBr` (stereo not given), the composite z-score was 0.619 in assay [1]; -0.0175 in assay [3]; 1.35 in [4]; 0.403 in assay [5]; -0.124 in assay [6]; 0.191 in assay [7]. Besides, the composite z-score in assay [8] was -0.438; in assay [9] it was 0.293; in [10] it was 2.09. This compound came in with a z-score in assay [2] of -4.22.
In the case of `CCOC(=O)[C@H](Cc1ccccc1)NC(=O)CCC1CC(OC(=O)NCc2ccc3c(c2)OCO3)CC2(CCCC(COC(=O)NCCc3ccccc3OC)O2)O1` (stereo not given in full), the composite z-score in [1] was 1.39; in assay [3], 0.816; in [4], 0.627; in [5], 0.157; in [6], -0.0944; in assay [7], -0.0471. The composite z-score was -0.0125 in [8], 0.775 in assay [9] and 1.11 in assay [10]. Further, the z-score in [2] is -1.11.
On to `O=C1C[C@@H](O)[C@@H](O)[C@@H]2[C@@H]3C(=O)N(C[C@@H]4CCCO4)C(=O)[C@@H]3CC[C@H]12`, for which the composite z-score in assay [1] is 0.265; in assay [3], 0.903; in [4], 0.0222; in assay [5] it was -0.522; in assay [6], -0.0478; in [7], -0.0337. The composite z-score in assay [8] was 0.0309; in assay [9] it was 0.224; in [10], 0.384. In [2], this compound had a z-score of 0.624.
As to `CC(C)C[C@H](NC(=O)CCC1CC(OC(=O)NCc2cccc3ccccc23)CC2(CCCC(COC(=O)NCc3ccccc3)O2)O1)C(=O)NCC(c1ccccc1)c1ccccc1` (stereo not given in full), the composite z-score in [1] was 1.28; in [3], 0.913; in assay [4], 0.0799; in [5], -0.202; in assay [6], -0.0825; in [7] it was 0.0611. Moreover, the composite z-score in assay [8] was -0.0863; in assay [9], 0.508; in [10], -0.157. The z-score in assay [2] is -1.27.
In the case of `COc1ccc(O[C@H]2C=C[C@@H](c3ccccc3)O[C@@H]2CON=C(C)C)cc1`, the composite z-score was -0.336 in [1]; 0.317 in assay [3]; 0.0047 in assay [4]; 0.495 in assay [5]; 0.0761 in assay [6]; 0.318 in [7]. In addition, the composite z-score in [8] is 0.118; in assay [9] it was 0.314; in assay [10] it was 0.724. The compound further showed a z-score in assay [2] of -0.75.
On to `COC(=O)[C@H](C)NC(=O)CCC1CC(OC(=O)NCc2ccc3c(c2)OCO3)CC2(CCCC(COC(=O)NCCc3ccccc3OC)O2)O1` (stereo not given in full), for which the composite z-score in assay [1] is 0.776; in assay [3], 0.0048; in [4], -0.173; in [5], 0.351; in [6] it was -0.219; in assay [7] it was -0.206. In addition, the composite z-score was -0.0653 in [8], 0.561 in [9] and 0.253 in [10]. The z-score in assay [2] was -0.941.
Take `CC(CCN1CCCc2nc(C)c(C)cc21)=NOC(C)CN1CCCCc2nc(C)c(C)cc21` (stereo not given): the composite z-score in [1] was 1.35; in [3] it was 0.984; in [4] it was 0.341; in assay [5], -0.568; in assay [6], 0.159; in assay [7], 0.689. The composite z-score in assay [8] stood at 0.57; in assay [9], 0.436; in assay [10], 0.714. In addition, the z-score in assay [2] is -1.66.
